Active and inactive are the calls of the source. Unless noted, no rule for the calls is given here.
Legend:
[1] = compounds binding Alexa647 anti-His antibody – biochemical, small-molecule microarray, 635 nm fluorescence, artefact control for SMM control protein annotation, primary screen (AID 1128); details: higher = more signal;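 also: score merges feature fluorescence with signal-to-noise for each printed compound spot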
[2] = tested on: Human papillomavirus type 1a E7 protein (residues 1-88); assay: HPV1a E7 small-molecule binders, primary screen, biochemical, small-molecule microarray, residues 1-88, 635 nm (AID 1129); details: small-molecule microarray binding, fluorescence 635 nm; higher = more signal
[3] = biological target: Focal adhesion kinase 1 (Homo sapiens) (UniProt Q05397); assay: PTK2 protein binding on printed compound slides – biochemical, small-molecule microarray, 635/667 nm fluorescence, BSA, DTT, primary screen (AID 1130); details: 635 nm fluorescence, higher = more signal;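 also: composite of spot emission at 667 nm and signal to noise over triplicate slides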
Sequence of Focal adhesion kinase 1 (Homo sapiens) (Q05397 whole entry, looked up): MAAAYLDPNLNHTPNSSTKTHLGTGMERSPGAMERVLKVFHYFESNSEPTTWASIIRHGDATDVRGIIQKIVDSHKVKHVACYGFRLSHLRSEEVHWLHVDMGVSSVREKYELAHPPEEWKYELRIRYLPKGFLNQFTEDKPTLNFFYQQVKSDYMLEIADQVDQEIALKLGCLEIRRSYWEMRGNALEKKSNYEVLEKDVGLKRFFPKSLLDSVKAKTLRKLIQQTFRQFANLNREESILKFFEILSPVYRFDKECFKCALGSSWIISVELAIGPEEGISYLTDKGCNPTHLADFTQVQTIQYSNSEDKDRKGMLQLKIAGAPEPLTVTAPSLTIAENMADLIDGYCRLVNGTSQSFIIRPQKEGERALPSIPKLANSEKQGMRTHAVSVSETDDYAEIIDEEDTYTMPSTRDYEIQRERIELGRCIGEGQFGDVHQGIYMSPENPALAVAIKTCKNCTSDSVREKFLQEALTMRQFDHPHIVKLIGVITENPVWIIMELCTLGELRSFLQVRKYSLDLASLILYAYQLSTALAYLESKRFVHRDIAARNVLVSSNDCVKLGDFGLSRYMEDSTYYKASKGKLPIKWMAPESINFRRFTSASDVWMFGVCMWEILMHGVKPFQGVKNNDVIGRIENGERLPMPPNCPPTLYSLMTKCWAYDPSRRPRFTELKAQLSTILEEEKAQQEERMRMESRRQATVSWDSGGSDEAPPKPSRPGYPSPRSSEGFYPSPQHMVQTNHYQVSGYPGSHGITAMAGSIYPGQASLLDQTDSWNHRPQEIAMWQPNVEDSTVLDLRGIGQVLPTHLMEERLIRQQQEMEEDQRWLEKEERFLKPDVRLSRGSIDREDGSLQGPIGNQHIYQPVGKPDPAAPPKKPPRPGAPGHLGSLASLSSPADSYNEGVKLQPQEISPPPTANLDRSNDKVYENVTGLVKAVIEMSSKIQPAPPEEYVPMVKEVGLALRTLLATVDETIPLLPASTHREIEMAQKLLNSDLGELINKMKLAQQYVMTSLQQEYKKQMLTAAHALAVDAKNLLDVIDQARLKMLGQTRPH

[4] = tested on: Fibrinogen (Alexa647-labelled); assay: Alexa647-fibrinogen binding to printed small molecules – biochemical, small-molecule microarray, 635/667 nm fluorescence, artefact control for SMM control-protein annotation, profiling panel (AID 1131); details: fibrinogen-A647 binding fluorescence, higher = more signal;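 also: z-score merges 667 nm fluorescence with per-spot signal-to-noise over triplicate slides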
[5] = biological target: Follistatin (Homo sapiens) (UniProt P19883); assay: FST protein binding to printed compounds – biochemical, small-molecule microarray, 635/667 nm fluorescence, primary screen (AID 1132); details: 635 nm fluorescence, higher = more signal
Sequence of Follistatin (Homo sapiens) (P19883 whole entry, looked up): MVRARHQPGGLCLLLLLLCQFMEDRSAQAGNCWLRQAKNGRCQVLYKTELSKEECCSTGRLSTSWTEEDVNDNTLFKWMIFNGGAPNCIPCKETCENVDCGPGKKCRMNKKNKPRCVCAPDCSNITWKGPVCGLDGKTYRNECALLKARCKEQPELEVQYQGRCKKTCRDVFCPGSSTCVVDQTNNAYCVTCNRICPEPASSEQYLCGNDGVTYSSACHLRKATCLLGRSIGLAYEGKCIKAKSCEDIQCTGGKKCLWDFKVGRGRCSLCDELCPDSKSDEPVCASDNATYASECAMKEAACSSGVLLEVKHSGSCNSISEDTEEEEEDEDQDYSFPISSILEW

[6] = biological target: Fibroblast growth factor 2 (Homo sapiens) (UniProt P09038); assay: basic fibroblast growth factor binding to printed compounds – biochemical, small-molecule microarray, 635/667 nm fluorescence, primary screen (AID 1133); details: FGF2, fluorescence 635/667, higher = more signal
Sequence of Fibroblast growth factor 2 (Homo sapiens) (P09038 whole entry, looked up): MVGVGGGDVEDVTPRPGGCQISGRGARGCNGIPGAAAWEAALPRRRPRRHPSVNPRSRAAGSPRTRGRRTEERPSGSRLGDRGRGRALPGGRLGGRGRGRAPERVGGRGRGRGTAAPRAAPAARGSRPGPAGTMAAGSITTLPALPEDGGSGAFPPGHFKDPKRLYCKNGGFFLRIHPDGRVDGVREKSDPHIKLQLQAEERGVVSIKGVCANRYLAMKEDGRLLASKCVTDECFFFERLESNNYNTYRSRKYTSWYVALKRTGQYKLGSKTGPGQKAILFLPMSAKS

[7] = JC-1 mitochondrial potential readout, lung cancer cells – cell-based, A549, JC-1 fluorescence, basal, 24 h, 100 nL, profiling panel (AID 1138); details: higher = more signal;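 also: A549 lung adenocarcinoma cells under basal conditions with no added stimulus; test concentration not given here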
Lefty1 = Lefty1 protein binding to printed compounds – biochemical, small-molecule microarray, 635/667 nm fluorescence, primary screen (AID 1139); details: fluorescence 635/667, higher = more signal
[8] = tested on: wheat germ agglutinin (Triticum aestivum), Alexa647-labelled; assay: Alexa647-WGA lectin binding to printed small molecules – biochemical, small-molecule microarray, 635/667 nm fluorescence, artefact control for SMM control-protein annotation, profiling panel (AID 1140); details: WGA-A647 binding, 635 nm fluorescence, higher = more signal;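 also: score merges 667 nm feature emission with signal to noise over triplicate slides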
[9] = biological target: Luciferin 4-monooxygenase (Photinus pyralis) (UniProt P08659); assay: inhibition of purified Photinus pyralis luciferase – biochemical, luminescence, purified enzyme, 2006 set, primary screen (AID 1141); details: purified firefly luciferase, SteadyGlo luminescence, 30 min; higher = more signal, called active from +8 up or from −8 down;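 also: cell-free assay with purified firefly luciferase at 100 ng per well in PBS; test concentration not given here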
Sequence of Luciferin 4-monooxygenase (Photinus pyralis) (P08659 whole entry, looked up): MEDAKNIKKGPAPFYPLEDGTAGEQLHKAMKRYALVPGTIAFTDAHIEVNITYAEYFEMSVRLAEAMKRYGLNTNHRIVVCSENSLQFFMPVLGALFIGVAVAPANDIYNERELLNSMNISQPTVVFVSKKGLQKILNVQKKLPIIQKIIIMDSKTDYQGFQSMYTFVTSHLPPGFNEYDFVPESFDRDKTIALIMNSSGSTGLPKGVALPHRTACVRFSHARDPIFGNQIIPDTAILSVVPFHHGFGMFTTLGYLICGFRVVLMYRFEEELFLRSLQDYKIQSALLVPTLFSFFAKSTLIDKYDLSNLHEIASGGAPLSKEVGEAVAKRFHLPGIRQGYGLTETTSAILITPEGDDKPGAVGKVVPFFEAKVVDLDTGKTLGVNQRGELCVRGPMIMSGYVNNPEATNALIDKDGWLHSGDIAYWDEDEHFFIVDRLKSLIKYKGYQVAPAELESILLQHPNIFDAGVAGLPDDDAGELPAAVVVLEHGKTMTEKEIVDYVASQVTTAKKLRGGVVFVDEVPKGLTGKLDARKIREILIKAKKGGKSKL

[10] = tested on: Wnt5a (protein binding on small-molecule microarray); assay: small molecules binding Wnt5a protein – biophysical, small-molecule microarray, 635/667 nm fluorescence, primary screen (AID 1142); details: 635 nm fluorescence, higher = more signal;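 also: fluorescence read at 667 nm with signal to noise per printed feature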
[11] = ATP-based viability of Huh7 replicon cells – cell-based, CellTiter-Glo luminescence, basal, 48 h, cytotoxicity control for HCV replication inhibitor project, primary screen (AID 1143); details: higher = more signal, called active from +8 up or from −8 down;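 also: Huh7 hepatoma cells carrying a hepatitis C replication reporter with no stimulus; test concentration not given here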
[12] = Pseudomonas biofilm growth suppression – PAO1 strain, BacTiter-Glo luminescence, LB-PBS, primary screen (AID 1144); details: P. aeruginosa PAO1 biofilm, 12 h, higher = more signal
[13] = basal CRE-LacZ reporter activity in PC12 – cell-based, unstimulated, primary screen (AID 1145); details: no forskolin, luminescence, 4.5 h, higher = more signal, called active from +8 up or from −8 down
[14] = forskolin-driven CRE-LacZ activity in PC12 – cell-based, CRE-LacZ reporter, forskolin-stimulated, primary screen (AID 1146); details: luminescence, 4.5 h, higher = more signal, called active from +8 up or from −8 down;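 also: PC12 cells with 6xCRE LacZ reporter stimulated by forskolin 10 µM; beta-galactosidase reporter signal reflecting CREB driven transcription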
[15] = biological target: Streptavidin (Streptomyces avidinii) (UniProt P22629); assay: compounds binding control protein streptavidin – biophysical, small-molecule microarray, 635/667 nm fluorescence, artefact control for SMM compound annotation, primary screen (AID 1147); details: higher = more signal;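 also: signal reflects streptavidin binding to arrayed compounds as a control protein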
Sequence of Streptavidin (Streptomyces avidinii) (P22629 whole entry, looked up): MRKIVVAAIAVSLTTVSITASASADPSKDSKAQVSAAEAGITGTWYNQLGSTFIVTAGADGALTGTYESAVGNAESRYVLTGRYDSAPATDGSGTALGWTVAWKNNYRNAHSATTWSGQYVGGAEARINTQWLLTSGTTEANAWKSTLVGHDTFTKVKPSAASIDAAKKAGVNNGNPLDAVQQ

[16] = probe aInhba binding on compound microarray – biochemical, small-molecule microarray, 635/667 nm fluorescence, primary screen (AID 1148); details: higher = more signal;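 also: score merges 667nm spot fluorescence with signal-to-noise for antibody binding to printed compounds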
Torsin-1A (Homo sapiens) [17] = biological target: Torsin-1A (Homo sapiens) (UniProt O14656); assay: TOR1A wild-type binding on microarray – cell lysate, small-molecule microarray, lysate, 635/667 nm, primary screen (AID 1149); details: COS7 hTOR1A-WT lysate, 635 nm fluorescence, higher = more signal
Sequence of Torsin-1A (Homo sapiens) (O14656 whole entry, looked up): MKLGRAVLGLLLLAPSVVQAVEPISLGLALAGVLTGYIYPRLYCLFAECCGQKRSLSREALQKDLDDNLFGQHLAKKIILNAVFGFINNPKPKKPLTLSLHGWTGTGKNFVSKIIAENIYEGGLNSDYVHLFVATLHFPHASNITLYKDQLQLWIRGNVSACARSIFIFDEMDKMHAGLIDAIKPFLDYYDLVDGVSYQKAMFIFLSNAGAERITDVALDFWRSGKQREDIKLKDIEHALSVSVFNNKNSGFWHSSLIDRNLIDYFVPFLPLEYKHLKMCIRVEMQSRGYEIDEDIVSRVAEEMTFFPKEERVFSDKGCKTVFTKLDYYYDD

Torsin-1A (Homo sapiens) [18] = biological target: Torsin-1A (Homo sapiens) (UniProt O14656); assay: torsin A mutant lysate binding on microarrays – cell lysate, small-molecule microarray, COS7 lysate, 635/667 nm fluorescence, primary screen (AID 1150); details: COS7 hTOR1A mutant lysate, 635 nm fluorescence, higher = more signal;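 also: score pools 667 nm emission and signal to noise measuring lysate protein binding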
[19] = tested on: Sonic hedgehog protein (Shh); assay: Sonic hedgehog microarray binding compounds – biochemical, small-molecule microarray, 635/667 nm fluorescence, primary screen (AID 1151); details: 635 nm fluorescence, higher = more signal;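 also: Shh protein binding to compounds spotted on small-molecule microarray slides; score combines spot fluorescence intensity with signal-to-noise across triplicate slides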

CCCCCCCCCCC(O)C1C=CC2C(=O)NC(=O)C2N1Nc1ccccn1 (stereo not given)
composite z-score [1]: 0.121
composite z-score [2]: 0.749
composite z-score [3]: 0.675
composite z-score [4]: 0.666
composite z-score [5]: -0.008
composite z-score [6]: -1.4
z-score [7]: 0.706
composite z-score (Lefty1): -0.458
composite z-score [8]: 0.331
z-score [9]: -0.765 (inactive)
composite z-score [10]: -0.41
z-score [11]: -3.4 (inactive)
z-score [12]: -1.27 (inactive)
z-score [13]: 3.3 (inactive)
z-score [14]: 0.383 (inactive)
composite z-score [15]: 0.606
composite z-score [16]: -0.0087
composite z-score (Torsin-1A (Homo sapiens) [17]): -1.17
composite z-score (Torsin-1A (Homo sapiens) [18]): -0.213
composite z-score [19]: -0.478

CO[C@H]1O[C@H](CO)[C@@H](OC(=O)Nc2ccc(C(F)(F)F)cc2)[C@H](OC(=O)Nc2ccccc2)[C@H]1OC(=O)Nc1ccccc1
composite z-score [1]: 2.65
composite z-score [2]: 1.25
composite z-score [3]: 1.15
composite z-score [4]: 0.737
composite z-score [5]: 1.29
composite z-score [6]: 0.805
z-score [7]: -1.89
composite z-score (Lefty1): 0.88
composite z-score [8]: 1.33
z-score [9]: -0.579 (inactive)
composite z-score [10]: 0.71
z-score [11]: -5.9 (inactive)
z-score [12]: -0.109 (inactive)
z-score [13]: 3.11 (inactive)
z-score [14]: -1.51 (inactive)
composite z-score [15]: 1.22
composite z-score [16]: 0.3
composite z-score (Torsin-1A (Homo sapiens) [17]): 0.386
composite z-score (Torsin-1A (Homo sapiens) [18]): 0.183
composite z-score [19]: 1.2

COc1ccc([Si](C)(C)[C@H]2[C@H](CCO)O[C@@]3(C(=O)N(Cc4cccc(N5CCOC5=O)c4)c4ccccc43)[C@@H]2C)cc1
composite z-score [1]: 0.56
composite z-score [2]: 1.13
composite z-score [3]: 0.413
composite z-score [4]: 0.708
composite z-score [5]: 0.433
composite z-score [6]: 0.203
z-score [7]: 0.00631
composite z-score (Lefty1): 0.729
composite z-score [8]: 0.63
z-score [9]: -0.0833 (inactive)
composite z-score [10]: 0.217
z-score [11]: -5.72 (inactive)
z-score [12]: -0.112 (inactive)
z-score [13]: 0.907 (inactive)
z-score [14]: -0.827 (inactive)
composite z-score [15]: 0.71
composite z-score [16]: -0.0736
composite z-score (Torsin-1A (Homo sapiens) [17]): -0.0637
composite z-score (Torsin-1A (Homo sapiens) [18]): -0.217
composite z-score [19]: 1.47

CC(C)C(CO)N1C(=O)[C@@H]2[C@H]3C(=O)OCC=C[C@H]3OC23C=CCN(Cn2nnc4ccccc42)C(=O)[C@@H]13 (stereo not given in full)
composite z-score [1]: 0.36
composite z-score [2]: -0.938
composite z-score [3]: 0.118
composite z-score [4]: -0.424
composite z-score [5]: -0.802
composite z-score [6]: -1.05
z-score [7]: -0.58
composite z-score (Lefty1): -1.72
composite z-score [8]: -0.203
z-score [9]: 0.152 (inactive)
composite z-score [10]: -0.257
z-score [11]: 0.44 (inactive)
z-score [12]: 0.0585 (inactive)
z-score [13]: -0.492 (inactive)
z-score [14]: -0.0021 (inactive)
composite z-score [15]: -1.05
composite z-score [16]: -0.231
composite z-score (Torsin-1A (Homo sapiens) [17]): -0.957
composite z-score (Torsin-1A (Homo sapiens) [18]): -2.27
composite z-score [19]: -1

CC1C=C(CCCO)C=C(C(=O)OCCS(C)(=O)=O)C(C(=O)OCCS(C)(=O)=O)=CN1Cc1cccc(OC(F)(F)F)c1 (stereo not given)
composite z-score [1]: 1
composite z-score [2]: 0.799
composite z-score [3]: -0.0696
composite z-score [4]: 1.02
composite z-score [5]: 0.0361
composite z-score [6]: -0.356
z-score [7]: 0.848
composite z-score (Lefty1): -0.309
composite z-score [8]: 0.785
z-score [9]: -0.234 (inactive)
composite z-score [10]: 0.0382
z-score [11]: -0.911 (inactive)
z-score [12]: -0.846 (inactive)
z-score [13]: -0.364 (inactive)
z-score [14]: 0.56 (inactive)
composite z-score [15]: 1.28
composite z-score [16]: 0.288
composite z-score (Torsin-1A (Homo sapiens) [17]): 0.887
composite z-score (Torsin-1A (Homo sapiens) [18]): 0.893
composite z-score [19]: -0.0368
